This note sets out measurements from PubChem BioAssay (EPA / NIEHS).

Activity calls are given as the source filed them. Rule for the calls: active = hit-call score of the fitted dose curve at least 0.9, where 1 is the maximum; inactive = score below 0.9.

Holding throughout (details): mRNA level, 48 h; actives raise or lower the signal
Read-out in assay [1]: matrix metalloproteinase-10 (MMP10), MMP10 (gene 4319)
As to the kind of experiment: LTEA_HepaRG_MMP10: Life Technologies and Expression Analysis (LTEA) Assay for matrix metalloproteinase-10 (MMP10) using HepaRG (AID 2283517). The method, boiled down: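 In differentiated HepaRG cultures kept in 0.5% DMSO, test chemicals act for 48 h over an eight-point range with a top dose of 100 uM. Expression is then quantified by TaqMan RT-PCR against ACTB, GAPDH and POLR2A.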

Read-out in a further assay: MYC, MYC (gene 4609)
Kind of assay: LTEA_HepaRG_MYC: Life Technologies and Expression Analysis (LTEA) Assay for MYC using HepaRG (AID 2283518). The method, boiled down:
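qRT-PCR read-out of MYC transcript (Fluidigm TaqMan, housekeeping-normalized) after 48 h chemical exposure of HepaRG cells; eight concentrations, top 100 uM, half-log steps. Bidirectional curve fitting against 0.5% DMSO vehicle baseline.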

Read-out in assay [2]: matrix metalloproteinase-3 (MMP3), MMP3 (gene 4314)
Kind of assay: LTEA_HepaRG_MMP3: Life Technologies and Expression Analysis (LTEA) Assay for matrix metalloproteinase-3 (MMP3) using HepaRG (AID 2283519). In a few lines: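 Human liver HepaRG cultures received chemicals (top concentration 100 uM, 0.5% DMSO) for 48 h in duplicate. MMP3 mRNA induction or loss was then assessed via TaqMan qRT-PCR with housekeeping-gene normalisation.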

Read-out in assay [3]: Paternally Expressed 10 (PEG10), PEG10 (gene 23089)
As to the kind of experiment: LTEA_HepaRG_PEG10: Life Technologies and Expression Analysis (LTEA) Assay for Paternally Expressed 10 (PEG10) using HepaRG (AID 2283520). In a few lines: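 PEG10 transcript measured by Fluidigm qRT-PCR, normalized to three housekeeping genes, in HepaRG cells treated 48 h (highest 100 uM, half-log steps, 0.5% DMSO vehicle). Cells plated 48 h before switching to serum-free induction medium.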

Read-out in assay [4]: Protein phosphatase 2A (PPP2R4), PTPA (gene 5524)
As to the kind of experiment: LTEA_HepaRG_PPP2R4: Life Technologies and Expression Analysis (LTEA) Assay for Protein phosphatase 2A (PPP2R4) using HepaRG (AID 2283522). The method, boiled down:
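Expression was quantified by Fluidigm qRT-PCR normalised to three housekeeping genes after 48 h treatment. Human HepaRG cells received an 8-point series from 100 µM downward by half-logs, in duplicate with 0.5% DMSO vehicle and 1 mM phenobarbital as induction control.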

Read-out in assay [5]: Phosphatase and tensin (PTEN), PTEN (gene 5728)
Kind of assay: LTEA_HepaRG_PTEN: Life Technologies and Expression Analysis (LTEA) Assay for Phosphatase and tensin (PTEN) using HepaRG (AID 2283523). In a few lines:
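Expression of PTEN is quantified in the human liver line HepaRG following two days of dosing (top concentration 100 uM, half-log dilutions, 0.5% DMSO). Values derive from bidirectional curve fitting relative to DMSO controls.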

Read-out in assay [6]: solute carrier (SLC22A1), SLC22A1 (gene 6580)
Kind of assay: LTEA_HepaRG_SLC22A1: Life Technologies and Expression Analysis (LTEA) Assay for solute carrier (SLC22A1) using HepaRG (AID 2283524).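 For AC50: TaqMan qRT-PCR normalized to ACTB GAPDH and POLR2A housekeeping genes.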 The method, boiled down:
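Transcript induction or suppression of SLC22A1 in human HepaRG cultures is scored after 48 h chemical treatment, with DMSO (0.5%) as baseline for bidirectional fitting. Concentrations span eight half-log points topping at 100 uM.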

Read-out in assay [7]: Pyruvate Dehydrogenase Kinase 4 (PDK4), PDK4 (gene 5166)
As to the kind of experiment: LTEA_HepaRG_PDK4: Life Technologies and Expression Analysis (LTEA) Assay for Pyruvate Dehydrogenase Kinase 4 (PDK4) using HepaRG (AID 2283525). The method, boiled down: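 Eight-point, half-log concentration series (max 100 uM, 0.5% DMSO) applied to differentiated HepaRG cells for 48 h in duplicate. Endpoint: PDK4 mRNA induction or repression by qRT-PCR against DMSO baseline.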

Read-out in assay [8]: NAD(P)H dehydrogenase [quinone] 1 (NQO1), NQO1 (gene 1728)
Kind of assay: LTEA_HepaRG_NQO1: Life Technologies and Expression Analysis (LTEA) Assay for NAD(P)H dehydrogenase [quinone] 1 (NQO1) using HepaRG (AID 2283526). The method, boiled down: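 NQO1 transcript induction or loss measured by TaqMan qRT-PCR, referenced to three housekeeping genes and fitted bidirectionally against 0.5% DMSO. HepaRG cultures exposed 48 h, duplicate, eight-point half-log series, top 100 uM.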

Read-out in assay [9]: Nuclear factor erythroid 2-related factor 2 (Homo sapiens) (UniProt Q16236)
Kind of assay: LTEA_HepaRG_NFE2L2: Life Technologies and Expression Analysis (LTEA) Assay for Nuclear factor erythroid 2-related factor 2 (NFE2L2) Transcription Factor using HepaRG (AID 2283527).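 Note: TaqMan qRT-PCR transcript level normalised to ACTB GAPDH and POLR2A housekeeping genes.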 In a few lines: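 Human liver HepaRG line treated in duplicate for 48 h with an eight-point series topping at 100 uM. Gene expression of NFE2L2 by qRT-PCR, bidirectionally fitted against the vehicle control.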

Read-out in assay [10]: succinate dehydrogenase complex iron sulfur subunit B (SDHB), SDHB (gene 6390)
Kind of assay: LTEA_HepaRG_SDHB: Life Technologies and Expression Analysis (LTEA) Assay for succinate dehydrogenase complex iron sulfur subunit B (SDHB) using HepaRG (AID 2283528). In a few lines:
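HepaRG cells (~100,000/well, plated 48 h) exposed in duplicate for 48 h in serum-free induction medium to 8-point half-log series from 100 uM in 0.5% DMSO; mRNA by qRT-PCR normalised to ACTB, GAPDH, POLR2A; bidirectional fit versus DMSO.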

Read-out in assay [11]: Signal transducer and activator of transcription 3 (Homo sapiens) (UniProt P40763)
As to the kind of experiment: LTEA_HepaRG_STAT3: Life Technologies and Expression Analysis (LTEA) Assay for Signal transducer and activator of transcription (STAT3) using HepaRG (AID 2283529). In a few lines: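 In this transcriptional endpoint, HepaRG cultures receive test chemicals at up to 100 uM for 48 h, tested in duplicate. STAT3 mRNA is normalized to ACTB, GAPDH and POLR2A.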

Read-out in assay [12]: solute carrier (SLCO1B1), SLCO1B1 (gene 10599)
As to the kind of experiment: LTEA_HepaRG_SLCO1B1: Life Technologies and Expression Analysis (LTEA) Assay for solute carrier (SLCO1B1) using HepaRG (AID 2283530). The method, boiled down:
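SLCO1B1 transcript read by qRT-PCR (Fluidigm arrays), normalized to three housekeeping genes, after 48 h chemical exposure of HepaRG cells; bidirectional concentration-response fitting versus 0.5% DMSO baseline. Eight-point half-log series, maximum 100 uM.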

Read-out in assay [13]: sulfotransferase 2A1 (SULT2A1), SULT2A1 (gene 6822)
Kind of assay: LTEA_HepaRG_SULT2A1: Life Technologies and Expression Analysis (LTEA) Assay for sulfotransferase 2A1 (SULT2A1) using HepaRG (AID 2283531). The method, boiled down:
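HepaRG, 48 h chemical exposure, 8-pt half-log curve from 100 uM in 0.5% DMSO, duplicates. Readout: TaqMan qRT-PCR of SULT2A1 mRNA, housekeeping-normalized. Bidirectional fit vs DMSO baseline.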

Read-out in assay [14]: Transforming Growth Factor (TGFA), TGFA (gene 7039)
As to the kind of experiment: LTEA_HepaRG_TGFA: Life Technologies and Expression Analysis (LTEA) Assay for Transforming Growth Factor (TGFA) using HepaRG (AID 2283532). In a few lines: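 Gene expression of TGFA was quantified by qRT-PCR after human HepaRG cells were treated for 48 h with test chemicals (eight concentrations, highest 100 uM, 0.5% DMSO). Activity in either direction was fitted relative to DMSO.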

Read-out in assay [15]: Transforming Growth Factor (TGFB1), TGFB1 (gene 7040)
As to the kind of experiment: LTEA_HepaRG_TGFB1: Life Technologies and Expression Analysis (LTEA) Assay for Transforming Growth Factor (TGFB1) Transporter using HepaRG (AID 2283533). In a few lines: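 qRT-PCR readout of TGFB1 transcript in HepaRG lysates, normalized to three housekeeping genes; gain or loss of signal fitted relative to 0.5% DMSO vehicle. Exposure: 48 h, 8-point curve from 100 uM, duplicate wells.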

Read-out in another assay: TIMP1, TIMP1 (gene 7076)
As to the kind of experiment: LTEA_HepaRG_TIMP1: Life Technologies and Expression Analysis (LTEA) Assay for TIMP1 using HepaRG (AID 2283534).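 Note: TaqMan qRT-PCR signal normalized to ACTB GAPDH and POLR2A housekeeping genes.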 The method, boiled down:
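HepaRG, 48 h exposure, 8-pt half-log series from 100 uM in 0.5% DMSO, duplicates; TIMP1 transcript by Fluidigm qRT-PCR, housekeeping-normalized; bidirectional curve fit vs DMSO baseline.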

Read-out in assay [16]: Tumor necrosis factor receptor 1 (TNFRSF1A), TNFRSF1A (gene 7132)
As to the kind of experiment: LTEA_HepaRG_TNFRSF1A: Life Technologies and Expression Analysis (LTEA) Assay for Tumor necrosis factor receptor 1 (TNFRSF1A) using HepaRG (AID 2283535). In a few lines: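 HepaRG, 48 h plating then 48 h chemical exposure, serum-free induction media; 8-pt CRC from 100 uM, half-log, 0.5% DMSO vehicle, duplicates. Readout: TaqMan qRT-PCR (Fluidigm), housekeeping-gene normalized; bidirectional fit vs DMSO.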

Read-out in assay [17]: Thyroid Hormone Responsive (THRSP), THRSP (gene 7069)
Kind of assay: LTEA_HepaRG_THRSP: Life Technologies and Expression Analysis (LTEA) Assay for Thyroid Hormone Responsive (THRSP) using HepaRG (AID 2283536). The method, boiled down:
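Cell model: human HepaRG, approx. 100,000 cells/well, 0.5% DMSO vehicle. Exposure lasts 48 h; phenobarbital 1 mM serves as induction positive control. Gene expression is measured by qRT-PCR against three endogenous control genes.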

Read-out in assay [18]: Nuclear factor NF-kappa-B p105 subunit (Homo sapiens) (UniProt P19838)
Kind of assay: LTEA_HepaRG_NFKB1: Life Technologies and Expression Analysis (LTEA) Assay for Nuclear Factor Kappa B Subunit 1 (NFKB1) using HepaRG (AID 2283521).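 Note: TaqMan qRT-PCR transcript normalised to ACTB GAPDH and POLR2A housekeeping genes.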 In a few lines:
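Differentiated human HepaRG cells in serum-free induction medium with 0.5% DMSO were exposed for 48 h to eight half-log concentrations, top 100 uM, in duplicate. NFKB1 mRNA measured by Fluidigm TaqMan qRT-PCR, normalised to ACTB, GAPDH and POLR2A; bidirectional fit versus DMSO.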

Signal transducer and activator of transcription 3 (Homo sapiens), sequence (P40763 whole entry, looked up): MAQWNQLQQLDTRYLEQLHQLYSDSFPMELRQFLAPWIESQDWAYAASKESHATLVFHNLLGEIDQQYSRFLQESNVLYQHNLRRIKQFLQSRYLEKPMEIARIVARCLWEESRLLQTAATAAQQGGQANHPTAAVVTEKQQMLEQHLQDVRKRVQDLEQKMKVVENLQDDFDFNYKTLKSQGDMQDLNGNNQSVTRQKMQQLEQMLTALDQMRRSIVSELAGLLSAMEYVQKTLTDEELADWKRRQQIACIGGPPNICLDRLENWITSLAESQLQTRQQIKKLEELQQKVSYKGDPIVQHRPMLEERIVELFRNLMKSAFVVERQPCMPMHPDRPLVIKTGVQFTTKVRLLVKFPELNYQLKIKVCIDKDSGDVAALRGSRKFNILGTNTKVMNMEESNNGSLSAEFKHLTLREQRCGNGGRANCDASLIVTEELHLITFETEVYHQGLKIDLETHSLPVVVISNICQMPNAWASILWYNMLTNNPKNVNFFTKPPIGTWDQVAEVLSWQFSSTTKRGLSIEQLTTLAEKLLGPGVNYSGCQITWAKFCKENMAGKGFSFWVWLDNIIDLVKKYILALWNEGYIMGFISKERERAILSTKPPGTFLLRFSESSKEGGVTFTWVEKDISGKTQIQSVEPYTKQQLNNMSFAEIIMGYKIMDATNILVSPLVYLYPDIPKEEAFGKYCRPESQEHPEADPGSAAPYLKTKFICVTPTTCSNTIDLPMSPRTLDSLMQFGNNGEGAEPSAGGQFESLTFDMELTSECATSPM
Nuclear factor erythroid 2-related factor 2 (Homo sapiens), sequence (Q16236 whole entry, looked up): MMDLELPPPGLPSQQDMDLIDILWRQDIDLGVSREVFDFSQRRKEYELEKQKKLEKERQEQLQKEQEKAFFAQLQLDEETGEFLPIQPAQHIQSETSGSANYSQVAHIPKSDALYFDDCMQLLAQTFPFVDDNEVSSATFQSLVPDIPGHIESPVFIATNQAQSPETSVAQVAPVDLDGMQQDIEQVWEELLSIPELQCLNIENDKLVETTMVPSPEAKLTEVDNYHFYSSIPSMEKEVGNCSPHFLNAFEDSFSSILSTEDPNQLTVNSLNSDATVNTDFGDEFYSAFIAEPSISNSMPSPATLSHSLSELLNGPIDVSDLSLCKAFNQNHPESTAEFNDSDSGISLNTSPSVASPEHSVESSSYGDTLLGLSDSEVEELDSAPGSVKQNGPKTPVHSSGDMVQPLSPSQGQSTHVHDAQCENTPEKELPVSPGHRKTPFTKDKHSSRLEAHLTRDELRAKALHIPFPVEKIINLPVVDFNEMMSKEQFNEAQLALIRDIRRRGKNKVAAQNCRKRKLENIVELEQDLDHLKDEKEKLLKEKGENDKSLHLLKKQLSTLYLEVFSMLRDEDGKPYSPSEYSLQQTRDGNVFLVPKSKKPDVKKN
Nuclear factor NF-kappa-B p105 subunit (Homo sapiens), sequence (P19838 whole entry, looked up): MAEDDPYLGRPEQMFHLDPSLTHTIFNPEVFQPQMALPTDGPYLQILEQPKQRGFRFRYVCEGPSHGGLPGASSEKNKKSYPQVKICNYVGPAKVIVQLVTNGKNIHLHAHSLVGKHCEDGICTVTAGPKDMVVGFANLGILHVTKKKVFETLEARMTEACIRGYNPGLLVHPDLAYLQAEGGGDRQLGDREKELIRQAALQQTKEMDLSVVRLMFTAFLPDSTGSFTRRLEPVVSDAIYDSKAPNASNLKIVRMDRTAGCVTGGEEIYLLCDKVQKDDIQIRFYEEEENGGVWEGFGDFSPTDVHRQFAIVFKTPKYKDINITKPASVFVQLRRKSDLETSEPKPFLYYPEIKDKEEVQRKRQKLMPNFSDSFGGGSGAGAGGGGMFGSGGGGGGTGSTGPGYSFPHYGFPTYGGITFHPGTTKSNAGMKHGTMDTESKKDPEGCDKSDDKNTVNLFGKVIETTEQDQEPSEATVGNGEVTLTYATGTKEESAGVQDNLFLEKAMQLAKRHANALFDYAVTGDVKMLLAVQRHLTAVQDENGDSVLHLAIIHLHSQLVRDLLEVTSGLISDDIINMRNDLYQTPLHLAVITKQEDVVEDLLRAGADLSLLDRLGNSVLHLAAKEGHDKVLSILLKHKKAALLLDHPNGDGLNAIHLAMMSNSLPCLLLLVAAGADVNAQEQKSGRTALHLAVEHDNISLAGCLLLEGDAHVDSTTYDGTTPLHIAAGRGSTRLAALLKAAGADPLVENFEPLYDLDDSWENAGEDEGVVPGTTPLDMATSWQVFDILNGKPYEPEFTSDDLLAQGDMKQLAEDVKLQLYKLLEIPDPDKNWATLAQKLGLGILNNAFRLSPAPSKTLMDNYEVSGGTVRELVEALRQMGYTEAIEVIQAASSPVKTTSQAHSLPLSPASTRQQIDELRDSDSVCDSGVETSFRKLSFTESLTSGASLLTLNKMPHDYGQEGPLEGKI

Take `CCCCc1ccc2c(n1)[C@@H](c1ccc(OC)cc1C[C@H](C)C(=O)O)[C@H](C(=O)O)[C@H]2c1ccc2c(c1)OCO2`: the outcome in assay [1] is “inactive”; in the assay with MYC, MYC (gene 4609), “inactive”; in assay [2] it was “inactive”; in [3] it was “inactive”; in assay [4] it was “inactive”; in [5], “inactive”. The molecule was classed as inactive in assay [6], in assay [7], in assay [8], in assay [9], in assay [10] and in [11]. The outcome is “inactive” in assay [12]; “inactive” in assay [13]; “inactive” in assay [14]; “inactive” in [15]; “inactive” with TIMP1, TIMP1 (gene 7076); “inactive” in assay [16]. Moreover, in assay [17], the result was inactive.

Usually AC50 stands for the concentration giving half of the maximal activity seen. `Cc1cc(NC(=O)C(=O)O)cc(C)c1Oc1ccc(O)c2c1CCC2`: the outcome in assay [1] was “inactive”; with MYC, MYC (gene 4609), “inactive”; in assay [2] it was “inactive”; in [3] it was “inactive”; in [4], “inactive”; in [5], “inactive”. The outcome in [8], in assay [9], in assay [10], in [11], in assay [14] and in assay [15] was inactive. For the same molecule, the outcome in the assay with TIMP1, TIMP1 (gene 7076) is “inactive”; in [16], “inactive”; in [17], “inactive”. Further, the AC50 in [6] was 9.92 µM (active); in [7], 0.00353 µM (active); in assay [12] it was 50 µM (active); in assay [13], 0.526 µM (active).

For `COCCOC[C@H](CC1(C(=O)NC2CCC(C(=O)O)CC2)CCCC1)C(=O)Oc1ccc2c(c1)CCC2` (stereo not given in full), the outcome in assay [1] is “inactive”; with MYC, MYC (gene 4609), “inactive”; in assay [2], “inactive”; in assay [3] it was “inactive”; in [4], “inactive”; in [5] it was “inactive”. Moreover, the call in assay [6], in [7], in assay [8], in assay [9], in [10] and in assay [11] was inactive. Moreover, the outcome in assay [12] is “inactive”; in assay [13], “inactive”; in [14], “inactive”; in assay [15], “inactive”; with TIMP1, TIMP1 (gene 7076) it was “inactive”; in assay [16], “inactive”. In [17], the molecule was classed as inactive.

As to `C[C@]12C=CC(=O)C=C1CC[C@@H]1[C@@H]2C(=O)C[C@@]2(C)[C@H]1CC[C@]2(O)C(=O)CO`, the call in assay [1], in [2], in assay [3], in assay [18], in assay [4] and in [6] was inactive. Further, the result in assay [7], in assay [8], in assay [9], in assay [10], in [11] and in assay [12] was inactive. Further, the outcome in assay [13] was “inactive”; in assay [14] it was “inactive”; in assay [15], “inactive”; with TIMP1, TIMP1 (gene 7076), “inactive”; in assay [16], “inactive”; in assay [17] it was “inactive”.
